Source: PubChem BioAssay (Tox21)
Several values for one entry are separate records, joined by “and”; a condition that tells them apart may be missing. Equal values may be shown once. Inconclusive results are not listed. Entries that show only a call come without a potency. More than one record can exist for a structure, and the calls need not agree. Activity calls are given as the source filed them. The call rests on the fitted dose curve; in most records, active means well fitted inhibition curve with a large enough effect in the signal ratio in the repeat runs (not every such curve was filed as active); inconclusive means weak or mixed curves; inactive means flat fitted curve, though single readings scatter; the % refers to the signal ratio.

What follows are molecules tested against Progesterone receptor (Homo sapiens) (UniProt P06401) (assay: qHTS assay to identify small molecule antagonists of the progesterone receptor (PR) signaling pathway (AID 1346795)). Conditions: PR-UAS-bla HEK293T, beta-lactamase FRET ratio, 16 h; series mostly up to 92.4 µM.
Progesterone receptor (Homo sapiens), sequence (P06401 whole entry, looked up): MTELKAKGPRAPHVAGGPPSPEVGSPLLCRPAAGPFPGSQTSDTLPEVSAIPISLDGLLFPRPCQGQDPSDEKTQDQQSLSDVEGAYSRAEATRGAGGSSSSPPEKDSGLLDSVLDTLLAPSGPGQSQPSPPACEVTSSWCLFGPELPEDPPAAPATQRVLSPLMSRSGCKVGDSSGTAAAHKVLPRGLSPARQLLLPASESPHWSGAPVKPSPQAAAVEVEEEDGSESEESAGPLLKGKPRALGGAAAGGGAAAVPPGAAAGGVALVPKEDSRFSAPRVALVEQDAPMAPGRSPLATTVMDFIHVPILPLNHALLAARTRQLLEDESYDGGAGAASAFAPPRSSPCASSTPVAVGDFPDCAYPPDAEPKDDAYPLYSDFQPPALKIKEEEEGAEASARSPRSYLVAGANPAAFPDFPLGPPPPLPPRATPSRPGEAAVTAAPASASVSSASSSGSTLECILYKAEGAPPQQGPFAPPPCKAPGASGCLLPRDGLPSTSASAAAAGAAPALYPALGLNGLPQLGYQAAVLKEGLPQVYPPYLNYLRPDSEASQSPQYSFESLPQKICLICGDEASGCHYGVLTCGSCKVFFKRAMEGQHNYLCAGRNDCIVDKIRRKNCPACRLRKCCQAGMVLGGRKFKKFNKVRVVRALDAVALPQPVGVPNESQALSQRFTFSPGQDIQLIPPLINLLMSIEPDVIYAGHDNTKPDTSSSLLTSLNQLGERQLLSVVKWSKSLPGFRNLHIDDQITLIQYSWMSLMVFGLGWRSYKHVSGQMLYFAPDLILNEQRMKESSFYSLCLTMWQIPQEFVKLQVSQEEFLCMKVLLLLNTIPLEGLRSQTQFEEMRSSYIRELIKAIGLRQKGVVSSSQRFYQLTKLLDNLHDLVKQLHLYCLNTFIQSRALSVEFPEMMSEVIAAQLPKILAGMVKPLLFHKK
Method in brief: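 Inhibition of R5020-induced (1 nM final) beta-lactamase reporter signal in PR-UAS-bla HEK293T cells was scored by FRET fluorescence after overnight (16 hr) compound treatment.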
Potency means the concentration at half of the fitted maximal effect.

| Compound | Potency |
| --- | --- |
| CC1=CC(=O)NS(=O)(=O)O1 | inactive |
| Cc1cccnc1 | inactive |
| O=C(O)[C@H](O)[C@@H](O)[C@H](O)[C@H](O)CO | inactive |
| CC(=O)CC(=O)Nc1ccccc1 | inactive |
| COc1ccc2cc([C@H](C)C(=O)O)ccc2c1 | inactive |
| CSCCC=O | inactive |
| O=C(CC(C(=O)OC1CCCCC1)S(=O)(=O)O)OC1CCCCC1 (stereo not drawn) | inactive |
| O=c1[nH]c(=O)n([C@H]2CCCO2)cc1F | inactive |
| ON=C1CCCCC1 | inactive |
| CC(C)CC(=O)CC(C)C | inactive |
| O=c1[nH]nnc2ccccc12 | inactive |
| CN(C)CCC(c1ccc(Cl)cc1)c1ccccn1 (stereo not drawn) | inactive |
| CN(C)CCC(c1ccccc1)c1ccccn1 (stereo not drawn) | inactive |
| O=C1CCC(N2C(=O)c3ccccc3C2=O)C(=O)N1 (stereo not drawn) | inactive |
| CC1CCC2CC1C2(C)C (stereo not drawn) | inactive |
| O=C(Oc1ccccc1)c1ccccc1 | inactive |
| O=C(O)c1ccc(C(=O)O)cc1 | inactive |
| OCC(CO)(CBr)CBr | inactive |
| OCCOCCN1CCN(C2=Nc3ccccc3Sc3ccccc32)CC1 | inactive |

| Compound | Potency |
| --- | --- |
| Cc1occc(=O)c1O | inactive |
| CCCCC(CC)CO (stereo not drawn) | inactive |
| CCCCCCCCCCCCCCCO | inactive |
| CCCCCC/C(C=O)=C\c1ccccc1 | inactive |
| Nc1ccccc1[N+](=O)[O-] | inactive |
| Oc1cccc2ccccc12 | 28 µM (active) and 43.3 µM (active) |
| C=CCNC(N)=S | inactive |
| COc1ccc(Cl)cc1C(=O)NCCc1ccc(S(=O)(=O)NC(=O)NC2CCCCC2)cc1 | inactive |
| CCCC(C)=O | inactive |
| CCCSc1ccc2nc(NC(=O)OC)[nH]c2c1 | 4.86 µM (active) |
| CCCCC(CC)COC(=O)CS (stereo not drawn) | inactive |
| COCCCOc1ccnc(CS(=O)c2nc3ccccc3[nH]2)c1C (stereo not drawn) | 60.9 µM (active) and inactive |
| CCC(O)OCCCOC (stereo not drawn) | inactive |
| CCCCCCCCC/C=C/CC1CC(=O)OC1=O (stereo not drawn) | inactive |
| Cc1ccc(S(N)(=O)=O)cc1 | inactive |
| O=C(O)c1cc(C(=O)O)cc(S(=O)(=O)O)c1 | inactive |
| CCN(CC)c1ccc(C(=O)c2ccccc2C(=O)O)c(O)c1 | inactive |
| CN(C)CCOCCN(C)C | inactive |
| CCCCCC(N)=O | inactive |
